From PubChem BioAssay (NCI)
The panel holds about 79,000 compounds, 15% with a hit somewhere; the sample as a whole holds those more often. Activity calls are given as the source filed them. Rule as the data show it: active = growth inhibition above about 70%; inactive = the rest.

Columns and labels:
[1] = NCI Yeast Anticancer Drug Screen. Data for the rad52 strain (AID 147);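 also: 0% = growth of vehicle-treated control cultures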; settings: S. cerevisiae rad52 mutant growth inhibition, hits give high values
Summary of the method: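 Here a repair-compromised yeast strain receives each compound; its growth is then quantified and normalised to vehicle-only controls.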

[2] = NCI Yeast Anticancer Drug Screen. Data for the wt1 strain (AID 149);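 also: 0% = growth of vehicle-treated wt1 cultures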; settings: S. cerevisiae wt1 strain (SPY 50644) growth inhibition, hits give high values
Summary of the method: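 wt1 strain grown with compound or vehicle; inhibition taken from the growth difference.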

[3] = NCI Yeast Anticancer Drug Screen. Data for the rad50EPP+ strain (AID 151);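 also: 0% = growth of vehicle-treated control cultures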; settings: S. cerevisiae rad50 mutant strain, hits give high values
Summary of the method: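 Read-out is yeast growth inhibition relative to vehicle; cells used were the rad50EPP+ strain.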

[4] = NCI Yeast Anticancer Drug Screen. Data for the mgt1 strain (AID 153); settings: S. cerevisiae mgt1 mutant growth inhibition, hits give high values
Summary of the method: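 Measured: inhibition of mgt1 yeast growth by compound, normalized to vehicle-treated cultures.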

[5] = NCI Yeast Anticancer Drug Screen. Data for the rad50 strain (AID 155);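 also: 0% = growth of vehicle-only cultures of the same strain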; settings: S. cerevisiae rad50 strain growth inhibition, hits give high values
Summary of the method: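 DNA repair mutant yeast, compound exposure, growth read-out; inhibition is taken relative to vehicle.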

[6] = NCI Yeast Anticancer Drug Screen. Data for the mec2-1 strain (AID 157); settings: S. cerevisiae mec2-1 strain, hits give high values
Summary of the method: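 Using mec2-1 yeast: add compound, measure growth, express inhibition versus vehicle-treated cultures.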

[7] = NCI Yeast Anticancer Drug Screen. Data for the rad14 strain (AID 159);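 also: 0% = growth of vehicle-treated control cultures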; settings: S. cerevisiae rad14 strain growth inhibition, hits give high values
Summary of the method: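 DNA repair-defective yeast, compound-exposed; % growth inhibition derived by comparison with vehicle-treated controls.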

[8] = NCI Yeast Anticancer Drug Screen. Data for the sgs1 mgt1 strain (AID 161);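 also: 0% = growth of cultures given vehicle only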; settings: S. cerevisiae sgs1 mgt1 strain, hits give high values
Summary of the method: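 Percent growth inhibition was derived by comparing compound-exposed mutant yeast with vehicle-exposed cultures. The strain carries alterations in DNA damage repair.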

[9] = NCI Yeast Anticancer Drug Screen. Data for the cln2 rad14 strain (AID 165);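 also: 0% = growth equal to vehicle treated cultures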; settings: S. cerevisiae cln2 rad14 strain, hits give high values
Summary of the method: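 Yeast strain cln2 rad14, bearing defects in cell cycle control and DNA repair, serves as the test system; values reflect growth inhibition compared with vehicle.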

[10] = NCI Yeast Anticancer Drug Screen. Data for the bub3 strain (AID 167); settings: S. cerevisiae bub3 mutant strain, hits give high values
Summary of the method: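 In this screen, a yeast mutant lacking normal mitotic checkpoint function is challenged with compound. Relative growth versus vehicle gives the inhibition value.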

[11] = NCI Yeast Anticancer Drug Screen. Data for the wt2 strain (AID 169);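 also: 0% = growth of vehicle-treated yeast cultures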; settings: S. cerevisiae wt2 strain growth inhibition, hits give high values
Summary of the method: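 Treated yeast vs. vehicle-treated yeast: growth inhibition determined.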

[12] = NCI Yeast Anticancer Drug Screen. Data for the mlh1 strain (AID 171);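 also: 0% = growth of vehicle-treated control cultures of the same strain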; settings: S. cerevisiae mlh1 strain growth inhibition, hits give high values
Summary of the method: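 A yeast strain with a defined genetic lesion serves as the test organism. Cultures receive compound or vehicle, and growth is measured.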

[13] = NCI Yeast Anticancer Drug Screen. Data for the sgs1 strain (AID 173);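 also: 0% = growth of vehicle-only control cultures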; settings: S. cerevisiae sgs1 mutant, hits give high values
Summary of the method: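 A genetically defined yeast mutant is incubated with the test compound, and its growth is compared to that of the same strain given vehicle.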

[14] = NCI Yeast Anticancer Drug Screen. Data for the mlh1 rad18 strain (AID 175); settings: S. cerevisiae mlh1 rad18 strain growth inhibition, hits give high values
Summary of the method: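 Steps: expose repair-defective yeast to compound; measure growth; express inhibition against vehicle-treated controls.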

[15] = NCI Yeast Anticancer Drug Screen. Data for the rad18 strain (AID 177); settings: S. cerevisiae rad18 mutant growth inhibition, hits give high values
Summary of the method: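 Measured value is growth inhibition of a yeast strain bearing a DNA repair alteration, referenced to vehicle-treated cells.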

[16] = NCI Yeast Anticancer Drug Screen. Data for the CLN2oe strain (AID 163);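 also: 0% = growth of vehicle-only control cultures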; settings: S. cerevisiae CLN2oe strain, hits give high values
Summary of the method: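 Whole-cell yeast growth assay. A strain engineered for altered cell-cycle control received compound, and inhibition relative to vehicle-treated cultures was recorded.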

[17] = at 5.0 µM (retest, dose inferred, filed as 0.5)
[18] = at 50.0 µM (retest, dose inferred, filed as 5.0)

Measured: growth inhibition

CCCCCCSc1ncnc2[nH]ncc12
active: [5]; at 50.0 µM 79.4% | [6]; at 50.0 µM 76.5% | [8]; at 50.0 µM 72.1% | [10]; at 50.0 µM 93% | [14]; at 50.0 µM 80.8%
inactive: [1]; at 1.2 µM -2% | [1]; at 3.7 µM -1% | [1]; at 11.0 µM 0% | [1]; at 33.0 µM -1% | [1]; at 100.0 µM -1% | [2]; at 1.2 µM -1% | [2]; at 3.7 µM -2% | [2]; at 11.0 µM -3% | [2]; at 33.0 µM -63% | [2]; at 100.0 µM -5% | [3]; at 1.2 µM -2% | [3]; at 3.7 µM 2% | [3]; at 11.0 µM 10% | [3]; at 33.0 µM 22% | [3]; at 100.0 µM 12% | [4]; at 1.2 µM -2% | [4]; at 3.7 µM -1% | [4]; at 11.0 µM -2% | [4]; at 33.0 µM -3% | [4]; at 100.0 µM -4% | [5]; at 1.2 µM 2% | [5]; at 3.7 µM 4% | [5]; [17] -1% | [5]; at 11.0 µM 34% | [5]; at 33.0 µM 4% | [5]; [18] 5% | [5]; at 100.0 µM 5% | [6]; at 1.2 µM -3% | [6]; at 3.7 µM -2% | [6]; [17] 0% | [6]; at 11.0 µM 0% | [6]; at 33.0 µM 0% | [6]; [18] 6% | [6]; at 100.0 µM 0% | [7]; at 1.2 µM -2% | [7]; at 3.7 µM 1% | [7]; at 11.0 µM 1% | [7]; at 33.0 µM 5% | [7]; at 100.0 µM 5% | [8]; [17] -2% | [8]; [18] 0% | [9]; [17] -5% | [9]; [18] 6% | [9]; at 50.0 µM 18.9% | [10]; at 1.2 µM 4% | [10]; at 3.7 µM 7% | [10]; [17] 11% | [10]; at 11.0 µM 9% | [10]; at 33.0 µM 15% | [10]; [18] 54% | [10]; at 100.0 µM 6% | [11]; at 1.2 µM -3% | [11]; at 3.7 µM 6% | [11]; at 11.0 µM -3% | [11]; at 33.0 µM -3% | [11]; at 100.0 µM -3% | [12]; at 1.2 µM -1% | [12]; at 3.7 µM -1% | [12]; at 11.0 µM -2% | [12]; at 33.0 µM -2% | [12]; at 100.0 µM -3% | [13]; at 1.2 µM -3% | [13]; at 3.7 µM -3% | [13]; at 11.0 µM 0% | [13]; at 33.0 µM 1% | [13]; at 100.0 µM 3% | [14]; [17] -1% | [14]; [18] 4% | [15]; at 1.2 µM -2% | [15]; at 3.7 µM 1% | [15]; at 11.0 µM 6% | [15]; at 33.0 µM 1% | [15]; at 100.0 µM 3%

O=C1NC(SSC2=NNC3(C(=O)N2)c2ccccc2-c2ccccc23)=NNC12c1ccccc1-c1ccccc12
inactive: [1]; at 1.2 µM 2% | [1]; at 3.7 µM -1% | [1]; at 11.0 µM 1% | [1]; at 33.0 µM 8% | [1]; at 100.0 µM 33% | [2]; at 1.2 µM 0% | [2]; at 3.7 µM 0% | [2]; at 11.0 µM 0% | [2]; at 33.0 µM 1% | [2]; at 100.0 µM 5% | [3]; at 1.2 µM 8% | [3]; at 3.7 µM 9% | [3]; at 11.0 µM 20% | [3]; at 33.0 µM 43% | [3]; at 100.0 µM 63% | [4]; at 1.2 µM 1% | [4]; at 3.7 µM 0% | [4]; at 11.0 µM 0% | [4]; at 33.0 µM -10% | [4]; at 100.0 µM 7% | [5]; at 1.2 µM -1% | [5]; at 3.7 µM 7% | [5]; [17] -4% | [5]; at 11.0 µM -13% | [5]; at 33.0 µM 18% | [5]; [18] 53% | [5]; at 100.0 µM 37% | [6]; at 1.2 µM 1% | [6]; at 3.7 µM 2% | [6]; [17] -11% | [6]; at 11.0 µM 3% | [6]; at 33.0 µM 7% | [6]; [18] 10% | [6]; at 100.0 µM 13% | [8]; [17] -7% | [8]; [18] -23% | [16]; at 1.2 µM 4% | [16]; at 3.7 µM 1% | [16]; at 11.0 µM 1% | [16]; at 33.0 µM 5% | [16]; at 100.0 µM 2% | [9]; [17] 0% | [9]; [18] -14% | [9]; at 50.0 µM 51.8% | [10]; at 1.2 µM 4% | [10]; at 3.7 µM 6% | [10]; [17] 10% | [10]; at 11.0 µM 7% | [10]; at 33.0 µM 12% | [10]; [18] 25% | [10]; at 100.0 µM 12% | [11]; at 1.2 µM -1% | [11]; at 3.7 µM -3% | [11]; at 11.0 µM -3% | [11]; at 33.0 µM 0% | [11]; at 100.0 µM 5% | [12]; at 1.2 µM 3% | [12]; at 3.7 µM 1% | [12]; at 11.0 µM 2% | [12]; at 33.0 µM 8% | [12]; at 100.0 µM 17% | [13]; at 1.2 µM -4% | [13]; at 3.7 µM -1% | [13]; at 11.0 µM -6% | [13]; at 33.0 µM 1% | [13]; at 100.0 µM 11% | [14]; [17] -11% | [14]; [18] -7%
active: [5]; at 50.0 µM 96.2% | [6]; at 50.0 µM 80% | [8]; at 50.0 µM 80.5% | [10]; at 50.0 µM 86.5% | [14]; at 50.0 µM 96.2%
